Screening data: PubChem, National Center for Advancing Translational Sciences (NCATS)
Shown are actives, neighbours in structure and some others; about 19% of the full set was active somewhere.
TDP1 cell CPT = growth inhibition of DT40 Tdp1-/-;hTDP1 cells with camptothecin (screen for TDP1 inhibitors) | chicken DT40 Tdp1-/-;hTDP1 cells + 20 nM CPT, ATP luminescence, 48 h | Potency, µM (series often up to 46.2 µM), for inactives: at the highest dose activity change, negative = growth inhibition, actives largely listed as inhibitors | actives 12% (n = 420,000) | AID 686979; also: potency is read from the fitted curve at half-maximal effect; nearly all actives have a fitted effect of over 55% in size
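Chicken DT40 Tdp1-/- cells complemented with human TDP1, 400 cells/well, exposed to compounds plus 20 nM camptothecin for at least 48 h at 37 C; viability read as ATP content by CellTiter-Glo luminescence.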
TDP1 block = TDP1 (human) enzyme inhibition; Q9NUW8; recombinant TDP1, AlphaScreen DNA substrate cleavage; actives 0.28% (n = 350,000); Potency, µM (series often up to 130 µM), for the others: top-dose activity change, negative = inhibition, most hits filed as inhibitors; also: potency is read from the fitted curve at half-maximal effect; nearly all actives have a fitted effect of over 40% in size
Target sequence (Q9NUW8 whole entry, looked up): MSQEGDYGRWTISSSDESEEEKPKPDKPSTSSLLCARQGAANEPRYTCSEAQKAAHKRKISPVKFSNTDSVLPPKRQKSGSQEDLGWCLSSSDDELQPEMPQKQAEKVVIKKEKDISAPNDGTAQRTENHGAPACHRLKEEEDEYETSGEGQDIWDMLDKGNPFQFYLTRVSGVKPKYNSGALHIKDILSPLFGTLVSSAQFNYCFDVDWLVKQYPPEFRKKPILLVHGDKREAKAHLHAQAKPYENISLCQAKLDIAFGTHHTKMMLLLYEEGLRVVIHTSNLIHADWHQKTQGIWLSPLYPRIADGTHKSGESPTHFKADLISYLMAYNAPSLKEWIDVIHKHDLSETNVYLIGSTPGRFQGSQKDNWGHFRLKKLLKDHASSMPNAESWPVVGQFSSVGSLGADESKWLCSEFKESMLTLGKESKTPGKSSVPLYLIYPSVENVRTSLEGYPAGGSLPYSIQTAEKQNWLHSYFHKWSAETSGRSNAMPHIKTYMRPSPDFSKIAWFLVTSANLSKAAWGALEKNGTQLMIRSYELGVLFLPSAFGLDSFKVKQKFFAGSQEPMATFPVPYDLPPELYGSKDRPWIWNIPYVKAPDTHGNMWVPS
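E. coli-derived human Tdp1, 1 nM final. Cpd preinc 15 min RT; substrate 15 nM final, 5 min RT; AS bead mix 10 ug/ml final, 10 min RT. Signal loss = tyrosine-FITC cleavage. No-enzyme wells = max signal.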
ELG1 repair inh = inhibitors of ELG1-dependent DNA repair in HEK293T cells. HEK293T ELG1-luciferase reporter, luminescence, 16 h; DNA damage induced by 5-fluorouridine. Potency, µM (highest dose often 46.1 µM), inactives show at the highest dose activity change, negative = inhibition, usual class: inhibitors. actives 2.3% (n = 330,000); also: potency is read from the fitted curve at half-maximal effect; nearly all actives have a fitted effect of over 55% in size
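Overnight (16 hr) co-exposure of 2,000 cells/well to 5-fluorouridine and compound at 37 °C preceded detection. Luciferase was quantified via ONE-Glo luminescence; loss of signal denotes inhibition.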
DT40 TDP1 no CPT = qHTS for Inhibitors of human tyrosyl-DNA phosphodiesterase 1 (TDP1): qHTS in cells in absence of CPT | DT40 Tdp1-/- hTDP1 cells, no CPT, ATP luminescence, 48 h | actives 15% (n = 420,000) | Potency, µM (titrated, usually from 46.2 µM), without a hit: at the highest dose activity change, negative = growth inhibition, actives largely listed as inhibitors; also: potency is read from the fitted curve at half-maximal effect; nearly all actives have a fitted effect of over 55% in size
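Stably hTDP1-transfected Tdp1-null chicken DT40 cells were treated with library compounds minus camptothecin and grown for at least 48 hr at 37 °C, after which cellular ATP was quantified by luminescence.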
IL-1B inflam inh = inflammasome signaling inhibition, IL-1 beta readout; THP-1 LPS/ATP IL-1B secretion, AlphaLISA, 16 h; hits give low values; activity change, % at 57.5 µM; actives 4.7% (n = 360,000); AID 743279; in the data active = activity change below about -50%; inconclusive = mostly about -30% to -49%
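THP-1 cells pretreated 1 hr with compounds (up to 57.5 uM final), then stimulated with LPS (250 ng/mL final) plus ATP (1.25 mM final); secreted IL-1B measured by AlphaLISA after 16 hr, decreased signal indicating inhibition.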
Giardia kill = Giardia lamblia killing; Giardia lamblia trophozoite viability; activity change, % at 7.66 µM, hits read low; actives 0.15% (n = 340,000); in the data active = activity change below about -80%; inconclusive = between about -30% and that limit;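 also: parasites exposed to compound for two days anaerobically before the ATP read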
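Trophozoites 100 cells/well + cpd; 48 hrs, 37 deg C, anaerobic. ATPLite 1-Step added, 15-30 min RT, luminescence read (ATP-based viability).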
Starred values were filed as active, the others as inactive; ? = inconclusive; . = no result given; [ ] = another dose, or the depositor's remark. Unless noted, calls follow the shape of the dose curve; as a rule, active = well fitted curve in the direction sought with a large enough effect; inconclusive = small, poorly fitted or top-dose-only effect, or another doubt; inactive = no such curve, though single readings can be large; an effect the other way counts as inactive or inconclusive. % is scaled to controls: 0 for no effect and ±100 for the full control effect.

SMILES	TDP1 cell CPT	TDP1 block	ELG1 repair inh	DT40 TDP1 no CPT	IL-1B inflam inh	Giardia kill
FC(F)(F)C(Cl)Br (stereo not given)	-10.3%	7.0%	.	-9.3%	.	.
O=C(c1ccc(Cn2cc(Br)cn2)o1)N1N=C(C(F)F)CC1(O)C(F)F (stereo not given)	20µM*	5.9%	-22.5%	?	-3.1	-18.7
CCC/C(C#Cc1ccc(N(C)C)cc1)=C1/c2ccccc2C(=O)N1c1ccccc1	14.6µM*	-4.4%	?	16.4µM*	4.1	0.3
COc1cccc(-c2nc(-c3ccccc3)c(-c3ccccc3)[nH]2)c1OCC(=O)O	-8.2%	.	-0.8%	-25.1%	10.6	?
CS(=O)(=O)c1ccc(-c2nnc(NC(=O)c3cccc(N4C(=O)CCC4=O)c3)o2)cc1	19.9%	0.1%	13.4%	-0.7%	9.3	0.2
O=C(NCCc1nc2ccccc2n1CCOc1ccccc1)C1CCCCC1	?	1.4%	.	-16.3%	.	60.2
CCOc1ccc(S(=O)(=O)N2CCN(C(=O)c3cccn3C)CC2)cc1	?	9.1%	-1.8%	14.6µM*	-2.8	-7.2
COC(=O)c1ccc(CSc2nc3ccccc3c(=O)n2Cc2ccco2)o1	23.1µM*	-1.0%	?	16.4µM*	2.9	-9.6
Oc1ccccc1-c1nc2c3ccccc3c3ccccc3c2[nH]1	20.6µM*	-5.1%	0.0%	18.4µM*	28.7	-22.9
FC(F)(F)c1cccc(NC(=S)NNC(=S)Nc2cccc(C(F)(F)F)c2)c1	.	5.1%	?	.	.	.
COc1ccc(N=Cc2sc(O)c3ccccc23)cc1	?	8.3%	?	?	-83.4*	-12.4
CN(C)/C=C(\C=N\OCc1ccc(Cl)cc1Cl)C(=O)Nc1ccc(Cl)c(Cl)c1	.	7.4%	-10.7%	.	.	.
O=C(/C=C/c1ccc2c(c1)OCO2)c1ccccn1	23.1µM*	8.7%	?	18.4µM*	-1.5	0.9
COc1ccc(CNC(=O)c2ccc3c(=O)n(-c4ccccc4)c(=O)[nH]c3c2)cc1	7.7%	5.7%	1.5%	-6.9%	14.0	7.5
CCCCCNc1ncnc2c(C)[nH]nc12	14.6µM*	.	.	23.1µM*	68.2	.
CCOC(=O)c1sc2ncnc(N3CCN(C)CC3)c2c1C	?	0.0%	19.1%	?	?	30.6
O=c1c2ccc(Cl)cc2nc(-c2ccc([N+](=O)[O-])cc2)n1O	8.2µM*	6.3%	9.2µM*	8.2µM*	101.5	-11.6
CCOC(=O)c1nc(Nc2ccccc2)c2ccccc2n1	?	0.5%	?	?	-20.9	7.3
OCCN1CCN(Cc2ccc3c(c2)CN(Cc2cnc(-c4ccccc4)s2)CCO3)CC1	4.5%	.	.	-22.0%	.	.
O=C(C1=C[C@@H](c2csc3ccccc23)C[C@@H](OCCCCO)O1)N1CCN(Cc2ccc3c(c2)OCO3)CC1	?	7.7%	?	?	?	3.1
COCCN1C(=O)c2[nH]nc(-c3cc(C)ccc3O)c2C1c1ccc(C(C)C)cc1 (stereo not given)	?	9.8%	.	?	.	.
C=C1SC(Nc2c(C)cc(C)cc2C)=NC12CCCCC2	?	2.7%	23.1µM*	18.4µM*	-68.6*	-4.7
C=CCSc1nc2sc3c(c2c(=O)n1CC)CCc1ccccc1-3	10µM*	4.0%	-23.8%	?	-16.7	8.8
CC(c1nc2ccccc2c(=O)[nH]1)N1CCN(S(=O)(=O)c2ccc(F)c(Cl)c2)CC1 (stereo not given)	18.4µM*	.	.	?	-4.2	.
CC(C)OCCCN1C(=O)c2[nH]nc(-c3ccccc3O)c2C1c1cccc(OCc2ccccc2)c1 (stereo not given)	10.3µM*	3.7%	.	?	.	.
SMILES	TDP1 cell CPT	TDP1 block	ELG1 repair inh	DT40 TDP1 no CPT	IL-1B inflam inh	Giardia kill
N#CC(/C(=N/S(=O)(=O)c1cccs1)c1ccccc1)c1nc2ccccc2[nH]1 (stereo not given)	-25.3%	6.6%	-15.2%	7.31µM*	1.2	0.6
COc1cc(/C=C/c2sc3ccccc3[n+]2CCCS(=O)(=O)[O-])ccc1O	?	1.2%	-11.4%	?	1.9	-0.6
COc1ccc(OC)c(NC(=O)c2cccc(N3C(=O)C4C5C=CC(C6CC56)C4C3=O)c2)c1 (stereo not given)	16.4µM*	7.5%	?	11.6µM*	-3.5	-12.3
COc1ccc(Cn2ccnc2SCC(=O)NCc2ccccc2)cc1	16.4µM*	2.2%	.	?	.	.
CCc1ccccc1NC(=O)C(=O)NCCc1sc(-c2cccc(C)c2)nc1C	.	6.6%	.	.	.	.
O=C(Nc1nc2ccc(F)cc2s1)c1nc(S(=O)(=O)Cc2ccccc2F)ncc1Cl	3.26µM*	0.0%	.	2.59µM*	.	.
COc1ccc(CNC(=O)CCc2c(C)c3cc4c(C)coc4c(C)c3oc2=O)cc1OC	-4.4%	7.0%	.	?	.	.
COc1ccc(CN2CCC3CC2c2cc(-c4cccc(C)c4)ccc23)cc1 (stereo not given)	20.6µM*	.	.	14.6µM*	-17.6	?
CC(=O)c1cccc(-c2ccnc3c2CC(C(=O)NC(C)C)O3)c1 (stereo not given)	9.2%	.	.	6.7%	43.4	.
c1csc(-c2nc3c4ccccc4c4ccccc4c3[nH]2)c1	20.6µM*	5.0%	?	?	-5.3	-12.3
COc1ccc(Nc2nc(-c3ccccc3)nc3ccccc23)cc1	?	.	20.6µM*	?	-94.9*	-5.7
NS(=O)(=O)c1ccc(N2N=C(c3ccccc3)CC2c2cccc(Cl)c2)cc1 (stereo not given)	-27.6%	-5.6%[56.1 µM]	-16.5%	-22.5%	-70.2*	0.9
O=C(/C=C/c1ccc(F)cc1)NCCCn1ccnc1	-4.3%	.	14.3%	14.9%	33.0	32.2
CCOc1ccc(C(=O)Nc2cc(-c3nc4ccccc4[nH]3)ccc2Cl)cc1[N+](=O)[O-]	?	.	?	23.1µM*	-20.4	6.9
COc1ccc(COc2cc(-c3cccc(OC)c3)nc3ccc(NC(C)=O)cc23)cc1	-18.5%	-1.0%	?	-18.7%	0.5	19.1
C=CCn1c(SC)nc2sc3c(c2c1=O)CCc1ccccc1-3	?	-2.7%	?	?	83.7	-20.9
CCCn1nc(C(=O)NNC(=O)c2cc(S(=O)(=O)NC)ccc2Br)c2ccccc2c1=O	-24.7%	1.3%	8.2µM*	-11.3%	-19.2	?
Cc1ccc(C(=O)NCC(c2cccs2)S(=O)(=O)c2ccccc2)cc1C (stereo not given)	14.6µM*	-5.2%	.	4.11µM*	.	.
Cc1ccccc1OCC(=O)NCC(=O)N/N=C/c1cccc([N+](=O)[O-])c1	.	-5.4%	1.2%	.	.	.
